Compound activity as filed in PubChem BioAssay.
This is a sample that favours compounds with a hit; in the whole collection about 19% have one here.
Pf growth 48h: P. falciparum growth inhibition at 48 hours (one generation); P. falciparum luciferase growth in erythrocytes, 48 h; Potency, µM (series often up to 28.7 µM), hits mostly inhibitors; 310,000 tested, 5.9% active
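Erythrocytes infected with P. falciparum carrying an integrated firefly luciferase reporter (2% hematocrit, 0.1% parasitemia final) were exposed to compounds in RPMI 1640 with 0.5% Albumax at 37 C, 5% CO2. Growth inhibition was scored as reduced luminescence.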
Shiga inhibitor: Shiga toxin inhibition. Vero cells, Shiga toxin protein synthesis inhibition reporter. inhibition, % at 38.7 µM. 290,000 tested, 9.2% active; in the data active = inhibition mostly above about 28%, no sharp cut-off; inactive = mostly below about 43%
AMA1 RON2 block: AMA1-RON2 (P. falciparum) interaction inhibition. AlphaScreen AMA1-biotinylated RON2 peptide binding. Potency, µM (series often up to 58.2 µM), actives largely listed as inhibitors. 360,000 tested, 0.2% active; also: nearly all actives have a fitted effect of over 45% in size
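AMA1 (3D7) with his tag at 25 nM final met compounds first, then biotinylated RON2 peptide at 25 nM; detection used donor plus acceptor beads, 10 µg/mL apiece, read by AlphaScreen after 30 min at room temperature.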
SARS PLP yeast: inhibitors of SARS-CoV papain-like protease in yeast; S. cerevisiae expressing SARS-CoV PLpro, growth rescue; Potency, µM (series often up to 32.9 µM), hits mostly activators; 330,000 tested, 0.19% active; AID 485353; calls by dose curve; also: nearly all actives have a fitted effect of over 55% in size
Cycloheximide cs: affects cycloheximide protein synthesis inhibition readout, counter-screen; 300,000 tested, 12% active; cell reporter, cycloheximide protein synthesis inhibition counterscreen; max response, %; in the data active = max response mostly above about 13%, no sharp cut-off; inactive = mostly below about 14%; also: read at 38.3 µM for the half of the compounds with a filed dose
Pf growth 96h: inhibits malaria parasite growth, 96 h | P. falciparum luciferase reporter growth, 96 h | AID 504834 | Potency, µM (highest dose often 28.7 µM), actives largely listed as inhibitors | 320,000 tested, 6.9% active
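P. falciparum expressing integrated firefly luciferase grown in erythrocytes (2% hematocrit, 0.05% parasitemia final) with compounds for 96 hours at 37 C, 5% CO2. Growth inhibition read as loss of luminescence after adding luciferase detection reagent.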
Each line names hits and unclear results; the compound was inactive in the other large screens. Unless noted, calls follow the shape of the dose curve; as a rule, active = well fitted curve in the direction sought with a large enough effect; inconclusive = small, poorly fitted or top-dose-only effect, or another doubt; inactive = no such curve, though single readings can be large; an effect the other way counts as inactive or inconclusive.

O=C(c1cc2cc(Br)cc(Br)c2oc1=O)N1CCCC1	none
Cc1ccc(COc2ccc(-c3nnco3)cc2)cc1	Shiga inhibitor 67.4, Cycloheximide cs 40.0 (no result: Pf growth 48h)
CCc1nc2ccc(C(=O)N(C)CC(=O)Nc3ccc(F)c(F)c3F)cc2nc1CC	none (no result: Shiga inhibitor, Cycloheximide cs)
CC(C)(C)OC(=O)N1CCC(c2c(C(=O)N3CCN(C(=O)c4ccco4)CC3)cnn2-c2ccc(F)cc2)CC1	Pf growth 48h inconclusive
Fc1ccccc1CSc1ncnc2c1oc1ccccc12	none
COc1ccc(CNc2ccc(S(=O)(=O)N3CCN(C)CC3)cn2)cc1OC	Pf growth 96h inconclusive (no result: Shiga inhibitor, Cycloheximide cs)
CC1(Cc2cc(Cl)ccc2C(F)(F)F)C(=O)Nc2ccc(OC(F)(F)F)cc21 (configuration not stated)	none (no result: Pf growth 48h, Shiga inhibitor, SARS PLP yeast, Cycloheximide cs, Pf growth 96h)
COc1ccc(/C=c2\s/c(=C/C(=O)c3ccc(C)cc3)[nH]c2=O)cc1OC	Pf growth 96h inconclusive
O=C(Nc1cc(Cl)ccc1-n1cncn1)c1cc(F)c(F)c(F)c1F	none (no result: Shiga inhibitor, Cycloheximide cs)
CCc1nnc(NC(=O)c2sc3nc4c(cc3c2N)CCCCCC4)s1	Cycloheximide cs 13
CC(=O)Nc1ccc(S(=O)(=O)NCc2nc(-c3cccc(C)c3)no2)cc1	none
O=C(Cc1ccccc1)Nc1ccc(NC(=O)C2CC2)nc1	none
Fc1ccccc1NC(=S)Nc1ccc(CN2CCOCC2)cc1	Shiga inhibitor 66.2, Cycloheximide cs 22.8
CCc1nnc(NC(=O)c2sc3nc4c(cc3c2N)CCCCC4)s1	Shiga inhibitor 46, Cycloheximide cs 42, Pf growth 96h inconclusive
Cc1ccccc1OCC(=O)N/N=C1\CC(=O)CC(C)(C)C1	none
COc1cc2c(cc1NC(=O)COC(=O)CNS(=O)(=O)c1ccc(C)cc1)oc1ccccc12	Cycloheximide cs 24
CCOC(=O)/C(C#N)=C/c1ccc(SC)cc1	Pf growth 96h inconclusive
COc1ccc(C(=O)N2CCN(c3nc4cc(C)cc(C)c4cc3C#N)CC2)cc1	none (no result: Pf growth 48h, Shiga inhibitor, SARS PLP yeast, Cycloheximide cs, Pf growth 96h)
COc1ccccc1NC(=O)CNc1ccc(F)c(Cl)c1	Pf growth 48h inconclusive, Pf growth 96h 14.7µM
COc1ccc2[nH]cc(C(=O)CN3CCCCC3)c2c1	Cycloheximide cs 27, Pf growth 96h inconclusive
c1cc2c(cc1C1=NNC(=NC3CC3)SC1)OCCO2	none
O=C(O)CCSc1nc(C(F)(F)F)cc(=O)n1-c1ccccc1	none
CCC(CC)C(=O)Nc1c2c(nn1-c1ccc(OC)cc1)CS(=O)C2 (configuration not stated)	Pf growth 96h 0.0329µM (no result: Pf growth 48h)
CCc1ccc(CCC(=O)Nc2ccc(C)c(C)c2)o1	Shiga inhibitor 58, Cycloheximide cs 40
Cn1c(-c2ccc(F)cc2)cnc1SCC(=O)Nc1ccccc1	Pf growth 96h inconclusive
CCCc1nn2c(=O)cc(CSCC(=O)Nc3nnc(C(C)C)s3)nc2s1	Pf growth 96h 11.7µM
O=C(CCc1ccc(S(=O)(=O)NC2CCCCC2)cc1)NCc1cccnc1	Cycloheximide cs 15
Cn1cccc1Cc1nnc(SCC(=O)N2CCN(c3ccccc3)CC2)n1-c1ccc(F)cc1	Pf growth 48h inconclusive, Pf growth 96h 1.5µM
O=C(NCc1nc2ccccc2[nH]1)c1ccc(Cl)c(S(=O)(=O)N2CCCC2)c1	Pf growth 48h 10µM, Cycloheximide cs 14
COc1cc(Cl)ccc1OCc1cc(C(=O)N2CCCCC2c2cccnc2)no1 (configuration not stated)	Pf growth 48h inconclusive, Cycloheximide cs 17.1, Pf growth 96h inconclusive
CC(/C=N/NC(=O)CSc1nc2ccccc2n1C)=C\c1ccco1	none
CCCC(=O)Nc1nc2ccc(NC(=O)c3ccccc3F)cc2s1	Shiga inhibitor 47, Cycloheximide cs 21
CN1C[C@@H]2C(c3ccccc3)C3(c4cccnc4)CC2(C3)[C@H]1c1ccccc1 (some centres not stated)	Pf growth 48h 12µM, Pf growth 96h 12µM
CN(c1ccc(OCC(=O)NCCc2ccccc2)cc1)S(=O)(=O)c1ccc(Cl)cc1	Pf growth 48h 8.3µM, Pf growth 96h inconclusive (no result: Shiga inhibitor, Cycloheximide cs)
Cc1ccc(C(=O)NCCCN2CCOCC2)c(C)c1	Cycloheximide cs 19.5
Oc1ccccc1/C=N/NC(=S)NC1CC2CCC1C2 (configuration not stated)	Pf growth 48h 3.7µM, Shiga inhibitor 45, Cycloheximide cs 32, Pf growth 96h 1.3µM
CC(C(=O)NCc1ccco1)n1nc(-c2ccccc2)c2cc(Cl)ccc21 (configuration not stated)	Pf growth 96h inconclusive (no result: Pf growth 48h)
C=CCN(C(=O)CCC(=O)Nc1cc(C)on1)C(C(=O)NC1CCCC1)c1ccc(OC)cc1OC (configuration not stated)	Pf growth 48h inconclusive, Pf growth 96h inconclusive
CC(=O)c1c(C)nc(-c2ccccc2)nc1NC(=O)C(C)C	none (no result: Pf growth 48h, Pf growth 96h)
CC1CC(C)CN(CCCn2c(=S)[nH]c3ccccc3c2=O)C1 (configuration not stated)	none (no result: Pf growth 48h)
O=C(CC(O)(CC(=O)OCc1ccccc1)C(=O)OCc1ccccc1)OCc1ccccc1	none (no result: Pf growth 48h, Shiga inhibitor, SARS PLP yeast, Cycloheximide cs, Pf growth 96h)
CNC[C@@H](C)NC[C@@H](Cc1ccccc1)NCCc1ccccc1	Pf growth 48h inconclusive, Pf growth 96h 2.9µM
Cc1cnc2c3c(cc(Cl)c2c1)-c1ccccc1S(=O)(=O)N3	Shiga inhibitor 54, Cycloheximide cs 73 (no result: Pf growth 48h, AMA1 RON2 block, SARS PLP yeast, Pf growth 96h)
COC(=O)c1ccnc(SCC(=O)c2ccccc2)c1	Shiga inhibitor 79, AMA1 RON2 block inconclusive, Cycloheximide cs 43
COc1cc(C(=O)OCCCN2CCCN(CCCOC(=O)c3cc(OC)c(OC)c(OC)c3)CC2)cc(OC)c1OC	Pf growth 48h 9.5µM (no result: Shiga inhibitor, SARS PLP yeast, Cycloheximide cs)
COC(=O)c1[nH]nc(C(=O)OC(C)(C)C)c1-c1ccccc1	none
COc1cc(C(=S)N2CCOCC2)ccc1OC(=O)c1ccc(Br)cc1	Pf growth 96h 5.22µM
O=C1CC(N2CCOCC2)C(=O)N1c1ccc(Cl)cc1 (configuration not stated)	Pf growth 48h 7.4µM
Cn1c(Cc2ccc3c(c2)OCO3)nnc1SCC(=O)NC1CCCC1	none (no result: AMA1 RON2 block)
CC1CCN(C2CCN(S(=O)(=O)c3ccc(C(F)(F)F)cc3)CC2)CC1	none
COC(=O)c1ccc2c(=O)n(CCCCCC(=O)NCc3ccccn3)c(=O)[nH]c2c1	none (no result: Pf growth 48h)
CCN(CC)c1ccc(C(=S)NC2CCCCC2)cc1	Pf growth 48h inconclusive, Shiga inhibitor 76.2, AMA1 RON2 block inconclusive, Cycloheximide cs 24.4
CCOC(=O)/C(C#N)=C\c1ccc2c(c1)OCO2	none (no result: Pf growth 48h, Shiga inhibitor, SARS PLP yeast, Cycloheximide cs, Pf growth 96h)
COc1cccc(/C=N/NC(=O)c2cc3cc([N+](=O)[O-])ccc3s2)c1O	Pf growth 48h 4.1µM, SARS PLP yeast inconclusive, Pf growth 96h inconclusive
NC(=O)CC(NC(=O)c1ccc(Br)cc1)c1ccc(N2CCCCCC2)c([N+](=O)[O-])c1 (configuration not stated)	none
COc1ccc(CC(=O)Nc2ccccc2C(F)(F)F)cc1S(=O)(=O)N1CCOCC1	none (no result: Pf growth 48h, Shiga inhibitor, SARS PLP yeast, Cycloheximide cs, Pf growth 96h)
COc1cccc(CSc2ccc(S(=O)(=O)N3CCOCC3)cc2C(=O)NCC2CCCO2)c1OC (configuration not stated)	Pf growth 48h inconclusive
C/C(=C\c1ccccc1)CN1CCN(C)CC1	Pf growth 96h 0.052µM
O=C(NC12CC3CC(CC(C3)C1)C2)c1cccnc1Cl	Pf growth 96h 11.7µM
